# From PubChem BioAssay
# “And” between values parts separate entries of the source, which are not always exact repeats. Equal entries are not always repeated. Records with an inconclusive call do not appear. The source made the active and inactive calls. Cut-off read from the data, not from the text of the source, unless noted: active = inhibition above about 80%; inactive = the rest.
# Legend:
# [1] = circadian clock period modulators, cell-based, LOPAC library, luminescence reporter (AID 2774; call rule not given here;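 note: values are relative to mean of DMSO wells on each plate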); details: circadian reporter cells, at 7 µM, actives lie on both sides
# [2] = growth inhibition of DIPG glioma cells, dose response, cell-based, SU-DIPG-XIII, MIPE5.0, CellTiter-Glo, qHTS (AID 1347064; cut-off not given, nearly all actives have AC50 up to about 23 µM); details: SU-DIPG-XIII viability, CellTiter-Glo ATP luminescence
# [3] = test system: Aerobactin synthetase IucA (Klebsiella pneumoniae); test: IucA aerobactin synthetase inhibitors, biochemical, Tocris library, absorbance (AID 1345561; call rule not given here;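 note: 100% = enzyme without compound and 0% = no enzyme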); details: purified IucA enzyme assay, absorbance (OD) read-out; stronger effect = lower value;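 tested at 8 µM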
# [4] = liver-stage malaria parasite growth inhibition, primary screen, cell-based, HepG2, luciferase luminescence, HepG2 viability (AID 624349; in the data active = parasite load remaining mostly below about 12%, no sharp cut-off; inactive = mostly above about 10%;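 note: 100% = mean of DMSO negative control wells on the same plate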); details: P. berghei liver stage in HepG2, luciferase luminescence, concentration not given here; parasite load remaining: stronger effect = lower value; viability: measured here: HepG2 viability without parasites
# [5] = test system: Neuropilin-2 / VEGF-C interaction (human); test: inhibitors of NRP2–VEGF-C binding, biochemical, microplate binding format, z-score (AID 743281; call rule not given here); details: microplate NRP2/VEGF-C binding assay; stronger effect = lower value
# [6] = molecular target: ATP-dependent translocase ABCB1 (Homo sapiens) (UniProt P08183); test: MDR1 (ABCB1) efflux transporter inhibition, cell-based (AID 377; in the data active = fluorescence slope change above about 50%); details: MDR1-expressing cells, fluorescent substrate accumulation slope; stronger effect = higher value; concentration not given here
# Sequence of ATP-dependent translocase ABCB1 (Homo sapiens) (P08183 whole entry, looked up): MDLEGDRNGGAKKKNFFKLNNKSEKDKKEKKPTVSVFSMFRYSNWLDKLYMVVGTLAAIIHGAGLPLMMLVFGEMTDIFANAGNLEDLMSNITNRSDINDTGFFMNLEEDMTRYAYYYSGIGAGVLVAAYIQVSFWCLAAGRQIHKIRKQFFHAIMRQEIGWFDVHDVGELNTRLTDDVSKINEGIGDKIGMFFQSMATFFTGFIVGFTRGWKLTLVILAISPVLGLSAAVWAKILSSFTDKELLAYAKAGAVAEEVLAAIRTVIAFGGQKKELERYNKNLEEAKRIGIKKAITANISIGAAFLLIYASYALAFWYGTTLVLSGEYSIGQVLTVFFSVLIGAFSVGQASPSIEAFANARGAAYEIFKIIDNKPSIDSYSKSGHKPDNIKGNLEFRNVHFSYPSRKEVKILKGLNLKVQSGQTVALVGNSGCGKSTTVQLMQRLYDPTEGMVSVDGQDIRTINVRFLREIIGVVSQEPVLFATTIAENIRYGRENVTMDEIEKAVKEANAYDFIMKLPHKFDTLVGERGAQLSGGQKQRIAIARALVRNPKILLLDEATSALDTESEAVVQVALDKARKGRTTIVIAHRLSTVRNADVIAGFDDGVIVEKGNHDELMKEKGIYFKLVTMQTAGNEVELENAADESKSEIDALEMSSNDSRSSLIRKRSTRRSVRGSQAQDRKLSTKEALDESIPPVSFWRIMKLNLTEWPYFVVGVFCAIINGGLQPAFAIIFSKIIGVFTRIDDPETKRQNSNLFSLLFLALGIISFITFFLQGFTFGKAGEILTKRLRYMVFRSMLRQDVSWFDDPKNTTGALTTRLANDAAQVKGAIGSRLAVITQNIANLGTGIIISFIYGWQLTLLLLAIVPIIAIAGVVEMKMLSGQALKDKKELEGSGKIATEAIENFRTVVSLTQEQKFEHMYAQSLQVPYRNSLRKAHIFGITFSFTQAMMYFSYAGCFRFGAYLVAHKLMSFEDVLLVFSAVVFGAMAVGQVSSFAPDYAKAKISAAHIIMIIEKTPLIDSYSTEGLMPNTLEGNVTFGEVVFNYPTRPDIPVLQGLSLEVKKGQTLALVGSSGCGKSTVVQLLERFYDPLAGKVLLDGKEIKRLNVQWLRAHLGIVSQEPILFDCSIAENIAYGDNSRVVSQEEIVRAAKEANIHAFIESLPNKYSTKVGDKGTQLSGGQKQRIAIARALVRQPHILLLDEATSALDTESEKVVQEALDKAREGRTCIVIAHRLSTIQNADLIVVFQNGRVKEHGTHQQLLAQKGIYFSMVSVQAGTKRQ
# [7] = modifiers of HSF1 nuclear foci, imaging, Selleck Cancer Library (AID 1347162; in the data active = plate-normalised HSF1 focus index below about 0.46); details: human cells, at 10 µM; SSMD: measured here: HSF1 foci SSMD mean; cell count: measured here: cell number; plate-normalised HSF1 focus index: stronger effect = lower value
# [8] = inhibitors of Cryptococcus chitosan production, flow cytometry, Cibacron Brilliant Red staining (AID 1347148; call rule not given here;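 note: compound exposure lasted three days at 37 degrees C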); details: Cryptococcus neoformans chitosan, stronger effect = lower value; at 99.1 µM unless noted
# [9] = CRL2098 osteosarcoma cell growth inhibition, synergistic combos for chromothripsis tumors, BGB or cisplatin IC20 combos (AID 1671454); details: CRL2098 osteosarcoma cells, drug combinations, stronger effect = higher value;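 note: cells exposed for 96 h before readout; 0% = vehicle DMSO and 100% = killing by high DMSO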
# [10] = HD-MB03 medulloblastoma cell growth inhibition, synergistic combos for chromothripsis tumors, BGB or cisplatin IC20 combos (AID 1671455; in the data active = inhibition above about 83%;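 note: 0% = vehicle DMSO and 100% = high DMSO as cytotoxic control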); details: HD-MB03 medulloblastoma cells, stronger effect = higher value
# [11] = UWB1.289 ovarian carcinoma cell growth inhibition, synergistic combos for chromothripsis tumors, BGB or cisplatin combos (AID 1671456); details: UWB1.289 ovarian carcinoma cells, stronger effect = higher value;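 note: cells exposed to compound for four days; 0% = vehicle DMSO and 100% = killing by high DMSO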
# [12] = LFS_MB_2R medulloblastoma cell growth inhibition, synergistic combos for chromothripsis tumors, cisplatin combos (AID 1671457); details: LFS_MB_2R medulloblastoma cells, stronger effect = higher value;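 note: cells exposed to compound for four days before readout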
# [13] = UWB1.289_BRCA1 ovarian cancer growth, cell-based, BGB or cisplatin combinations (AID 1671459); details: UWB1.289 BRCA1 ovarian carcinoma, drug combinations, stronger effect = higher value
# [14] = human astrocyte viability loss, single and combined drugs, cytotoxicity control for chromothriptic childhood tumor combination screen, cell-based, BGB or cisplatin IC20 combos (AID 1671460); details: Human astrocytes, drug combinations, stronger effect = higher value;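 note: cells exposed to compounds for 96 hours before viability readout; 0% = vehicle and 100% = killing control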
# [15] = measured here: combination with BGB at IC20, at 0.5 µM
# [16] = measured here: combination with cisplatin at IC20, at 0.5 µM
# [17] = measured here: combo with BGB at IC20, at 0.5 µM
# [18] = measured here: combo with cisplatin at IC20, at 0.5 µM
# [19] = measured here: inhibition with BGB combination, at 0.05 µM
# [20] = measured here: inhibition with cisplatin combination, at 0.05 µM
# [21] = measured here: combination with cisplatin, at 0.5 µM
# [22] = measured here: combination with cisplatin, at 5 µM
# [23] = BGB combination, concentration series, at 5 µM
# [24] = cisplatin combination, concentration series, at 5 µM
# [25] = measured here: combo with BGB IC20, at 0.5 µM
# [26] = measured here: combo with cisplatin IC20, at 0.5 µM
smiles,measurement,setting,value
CC(COc1ccccc1)N(CCCl)Cc1ccccc1 (stereo not given),period change,[1],0.03 h (inactive)
same,outcome,[2],inactive
CN=C(NC#N)NCCSCc1nc[nH]c1C,period change,[1],0.115 h (inactive)
same,remaining activity,[3],118% (inactive)
O=C(C1CCCCC1)N1CC(=O)N2CCc3ccccc3C2C1 (stereo not given),period change,[1],0.13 h (inactive)
same,outcome,[2],inactive
CC1(C)O[C@@H]2[C@@H](CO[C@@]3(COS(N)(=O)=O)OC(C)(C)O[C@@H]23)O1,parasite load remaining,[4],169% (inactive) and 59.3% (inactive) and 91.8% (inactive)
same,viability,[4],90.1% and 108% and 69.4%
same,z-score,[5],-1.38 (inactive)
same,remaining activity,[3],121% (inactive)
CC(C)C(=O)Nc1ccc([N+](=O)[O-])c(C(F)(F)F)c1,fluorescence slope change,[6],60.9% (active)
same,period change,[1],-0.165 h (inactive)
same,outcome,[2],inactive
same,SSMD,[7],1.17
same,cell count,[7],6660
same,plate-normalised HSF1 focus index,[7],1.06 (inactive)
CCCCNc1cc(C(=O)O)cc(S(N)(=O)=O)c1Oc1ccccc1,fluorescence slope change,[6],105% (active)
same,period change,[1],0.11 h (inactive)
same,outcome,[2],inactive
same,fold fluorescence,[8],4.08 [at 137.2 µM] (inactive)
NCCc1ccc(O)c(O)c1,period change,[1],-0.01 h (inactive)
same,parasite load remaining,[4],36.4% (inactive) and 34.7% (inactive) and 21% (inactive)
same,viability,[4],120% and 74.1% and 206%
OC(Cn1cncn1)(Cn1cncn1)c1ccc(F)cc1F,outcome,[2],inactive
CC12CC3CC(C)(C1)CC(N)(C3)C2,period change,[1],0.205 h (inactive)
same,outcome,[5],inactive
same,remaining activity,[3],87.5% (inactive)
CC(C[N+](C)(C)C)OC(N)=O (stereo not given),period change,[1],-0.04 h (inactive)
CC1=C(/C=C/C(C)=C/C=C/C(C)=C/C(=O)O)C(C)(C)CCC1,fluorescence slope change,[6],101% (active)
same,period change,[1],0.355 h (inactive)
same,remaining activity,[3],104% (inactive)
same,fold fluorescence,[8],4.11 [at 10 µM] (inactive)
COc1c(N2CCNC(C)C2)c(F)cc2c(=O)c(C(=O)O)cn(C3CC3)c12 (stereo not given),inhibition,[9]; at 0.5 µM,-43.6% (inactive) and -34.5% (inactive)
same,inhibition,[9]; [15],-42.5% and -87.3%
same,inhibition,[9]; [16],-71.8% and 0.194%
same,inhibition,[10]; at 0.5 µM,-13.9% (inactive) and 3.18% (inactive)
same,inhibition,[10]; [17],-14.1% and 5.19%
same,inhibition,[10]; [18],-19.6% and 0.97%
same,inhibition,[11]; at 0.5 µM,-2.27% (inactive) and 6.63% (inactive)
same,inhibition,[11]; [19],-7.46% and -0.326%
same,inhibition,[11]; [20],-30.7% and -0.886%
same,inhibition,[12]; at 0.5 µM,-11.1% (inactive) and 6.57% (inactive)
same,inhibition,[12]; [21],-12.5% and 9.12%
same,inhibition,[12]; [22],-5.47% and -26.4%
same,inhibition,[13]; [23],-10.3% and 3.45%
same,inhibition,[13]; at 0.5 µM,-4.22% (inactive) and 5.59% (inactive)
same,inhibition,[13]; [24],-1.48% and 7.21%
same,inhibition,[14]; at 0.5 µM,-3.01% (inactive) and 1.57% (inactive)
same,inhibition,[14]; [25],-5.37% and 4.53%
same,inhibition,[14]; [26],-9.08% and 0.874%
O=C(O)c1cc(=O)c2c(OCC(O)COc3cccc4oc(C(=O)O)cc(=O)c34)cccc2o1,outcome,[2],inactive
CS(=O)(=O)OCCCCOS(C)(=O)=O,fluorescence slope change,[6],13.3% (inactive)
same,parasite load remaining,[4],46.8% (inactive) and 102% (inactive) and 58% (inactive)
same,viability,[4],95.5% and 78.8% and 98.1%
same,inhibition,[9]; at 0.5 µM,-52.1% (inactive) and -4.61% (inactive)
same,inhibition,[9]; [15],-29.9% and -15.7%
same,inhibition,[9]; [16],-107% and 11.7%
same,inhibition,[10]; at 0.5 µM,-10.8% (inactive) and -1.12% (inactive)
same,inhibition,[10]; [17],-20.4% and -4.59%
same,inhibition,[10]; [18],-6.85% and 1.19%
same,inhibition,[11]; at 0.5 µM,4.55% (inactive) and 10.4% (inactive)
same,inhibition,[11]; [19],-3.6% and 0.829%
same,inhibition,[11]; [20],24.9% and -0.011%
same,inhibition,[12]; at 0.5 µM,-13.8% (inactive) and 9.5% (inactive)
same,inhibition,[12]; [21],-18.7% and -5.75%
same,inhibition,[12]; [22],-4.43% and 9.74%
same,inhibition,[13]; [23],12% and 6.21%
same,inhibition,[13]; at 0.5 µM,5.87% (inactive) and 9.31% (inactive)
same,inhibition,[13]; [24],-4.07% and 9.32%
same,inhibition,[14]; at 0.5 µM,7.45% (inactive) and 3.61% (inactive)
same,inhibition,[14]; [25],2.2% and 2.78%
same,inhibition,[14]; [26],9.68% and 12.3%
CCN(Cc1ccncc1)C(=O)C(CO)c1ccccc1 (stereo not given),fluorescence slope change,[6],82.5% (active)
same,period change,[1],0.035 h (inactive)
same,remaining activity,[3],104% (inactive)
COCCOC(=O)C1=C(C)NC(C)=C(C(=O)OC(C)C)C1c1cccc([N+](=O)[O-])c1 (stereo not given),period change,[1],0.19 h (inactive)
same,z-score,[5],-0.18 (inactive)
same,remaining activity,[3],102% (inactive)
same,fold fluorescence,[8],6.04 [at 119.5 µM] (inactive)
CC1COc2c(N3CCN(C)CC3)c(F)cc3c(=O)c(C(=O)O)cn1c23 (stereo not given),period change,[1],0.06 h (inactive)
same,outcome,[2],inactive
same,inhibition,[9]; at 0.5 µM,-97.4% (inactive) and -9.66% (inactive) and -3.54% (inactive)
same,inhibition,[9]; [15],-84.4% and -20.4% and 15.5%
same,inhibition,[9]; [16],-95.4% and 17.6% and 11.9%
same,inhibition,[10]; at 0.5 µM,-17.7% (inactive) and 0.8% (inactive) and 1.26% (inactive)
same,inhibition,[10]; [17],-22% and -1.41% and -0.426%
same,inhibition,[10]; [18],-27.3% and 2.8% and -2.37%
same,inhibition,[11]; at 0.5 µM,-7.78% (inactive) and 3.9% (inactive) and 3.09% (inactive)
same,inhibition,[11]; [19],-28.7% and 4.48% and 2.71%
same,inhibition,[11]; [20],-3.9% and 3.6% and -0.825%
same,inhibition,[12]; at 0.5 µM,-19.3% (inactive) and 6.15% (inactive) and -0.77% (inactive)
same,inhibition,[12]; [21],-23.3% and -0.024% and 7.26%
same,inhibition,[12]; [22],-88.9% and 5.83% and 8.15%
same,inhibition,[13]; [23],-49.7% and -1.75% and -2.9%
same,inhibition,[13]; at 0.5 µM,-9.08% (inactive) and -0.86% (inactive) and 1.25% (inactive)
same,inhibition,[13]; [24],-6.84% and 7.33% and -3.71%
same,inhibition,[14]; at 0.5 µM,-0.29% (inactive) and 4.48% (inactive) and 7.23% (inactive)
same,inhibition,[14]; [25],12.7% and 6.41% and 15%
same,inhibition,[14]; [26],-18.7% and -2.95% and 15.1%
NNCCc1ccccc1,fluorescence slope change,[6],67.1% (active)
same,period change,[1],0.145 h (inactive)
same,z-score,[5],-0.0568 (inactive)
same,outcome,[2],inactive
CCCc1nc2c(C)cc(-c3nc4ccccc4n3C)cc2n1Cc1ccc(-c2ccccc2C(=O)O)cc1,z-score,[5],-0.492 (inactive)
same,outcome,[2],inactive
NNC(=O)c1ccncc1,fluorescence slope change,[6],55.1% (active)
COc1ccccc1OCCNCC(O)COc1cccc2[nH]c3ccccc3c12 (stereo not given),parasite load remaining,[4],91.3% (inactive) and 56.7% (inactive) and 56.6% (inactive)
same,z-score,[5],1.06 (inactive)
same,remaining activity,[3],112% (inactive)
NS(=O)(=O)c1cc2c(cc1Cl)NCNS2(=O)=O,period change,[1],0.06 h (inactive)
same,outcome,[2],inactive
O=C(O)CCCc1ccccc1,parasite load remaining,[4],61.6% (inactive) and 72.5% (inactive)
same,viability,[4],96.6% and 102%
same,remaining activity,[3],106% (inactive)
same,SSMD,[7],2.46
same,cell count,[7],7000
same,plate-normalised HSF1 focus index,[7],1.14 (inactive)
same,inhibition,[9]; at 0.5 µM,-56.1% (inactive)
same,inhibition,[9]; [15],-54.3%
same,inhibition,[9]; [16],-68.3%
same,inhibition,[10]; at 0.5 µM,-7.96% (inactive)
same,inhibition,[10]; [17],-7.07%
same,inhibition,[10]; [18],-7.42%
same,inhibition,[11]; at 0.5 µM,-4.79% (inactive)
same,inhibition,[11]; [19],-17.3%
same,inhibition,[11]; [20],-13.9%
same,inhibition,[12]; at 0.5 µM,-17.8% (inactive)
same,inhibition,[12]; [21],-17.8%
same,inhibition,[12]; [22],-56.2%
same,inhibition,[13]; [23],3.17%
same,inhibition,[13]; at 0.5 µM,-1.28% (inactive)
same,inhibition,[13]; [24],25.2%
same,inhibition,[14]; at 0.5 µM,2.17% (inactive)
same,inhibition,[14]; [25],-14.8%
same,inhibition,[14]; [26],-0.734%
